Results taken from PubChem BioAssay AID504652 (National Center for Advancing Translational Sciences (NCATS), 2011).
About 11,000 (3.1%) of roughly 360,000 compounds were called active. Rule as the data show it: active = activity change below about -30%; inactive = the rest. The sample as a whole holds a higher share of actives than the screen did.

target: D(1A) dopamine receptor (Homo sapiens) (UniProt P21728); experiment: Antagonist of Human D 1 Dopamine Receptor: qHTS; details: HEK293 TREx D1 cells, calcium flux, dopamine EC80; at 10 µM; active compounds read low
Sequence (P21728 whole entry, looked up): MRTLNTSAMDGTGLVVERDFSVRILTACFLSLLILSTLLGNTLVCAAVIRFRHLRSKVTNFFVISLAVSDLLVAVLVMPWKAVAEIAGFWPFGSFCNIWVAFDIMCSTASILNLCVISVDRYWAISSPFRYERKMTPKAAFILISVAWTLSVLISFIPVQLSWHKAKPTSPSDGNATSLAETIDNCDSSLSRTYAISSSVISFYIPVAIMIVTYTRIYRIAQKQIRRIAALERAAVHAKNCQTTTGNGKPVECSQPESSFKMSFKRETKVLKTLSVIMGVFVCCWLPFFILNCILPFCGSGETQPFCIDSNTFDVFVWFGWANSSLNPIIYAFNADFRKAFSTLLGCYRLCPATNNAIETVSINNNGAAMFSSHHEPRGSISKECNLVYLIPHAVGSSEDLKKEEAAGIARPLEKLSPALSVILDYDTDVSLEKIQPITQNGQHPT
Outline: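 Calcium flux readout: force-coupled, inducible Hek293 Trex D1 line, cells induced overnight at 30 C with tetracycline, dye-loaded 30–90 min at RT. Antagonism scored against EC80 dopamine challenge given 180 s after compound.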
% is scaled to controls: 0 for no effect and ±100 for the full control effect.

Activity change, negative = inhibition, active:
O=C(COc1ccc(Cl)cc1)NCc1nnc(SCC(=O)NCC2CCCO2)o1 (configuration not stated) -31.2%
CC(=O)c1cc(C#N)c(N2CCCCC2)nc1C -36.9%
CC(=O)c1sc(N/N=C\c2ccc(C)cc2)nc1C -54.7%
O=C(CNC(=O)c1ccc2ccccc2c1)Nc1ncccc1O -39.8%
O=C(c1ccco1)N1CCN(C(=O)C2CC(c3ccc(Cl)c(Cl)c3)=NO2)CC1 (configuration not stated) -36.7%

Activity change, negative = inhibition, inactive:
CCOC(=O)[C@@H]1[C@H]2COc3cc(OC)ccc3[C@@H]2N2C(=O)N(c3cccc(C)c3)C(=O)[C@@]12C -0.419%
O=C(NCc1ccc(Cl)cc1)c1ccc2c(c1)nnn2C1CCCC1 -8.94%
COC(=O)c1cc(NC(=O)c2cccnc2)ccc1N1CCOCC1 1.15%
O=S(=O)(c1ccc(SCc2ccccc2)nc1)N1CCCCCC1 0.949%
COC(=O)c1scc(-c2ccccc2)c1S(=O)(=O)Nc1ccccc1 -7.67%
O=C(NCc1ccco1)c1cc2sccc2n1Cc1ccc(F)cc1 -8.06%
CCc1ccc(CN(Cc2ccco2)C(=O)c2ccccc2Cl)cc1 -13.4%
CCCCn1c(=N)c(S(=O)(=O)c2ccccc2)cc2c(=O)n3cccc(C)c3nc21 1.3%
Cc1cccc(-c2nnc(SCC(=O)N3CCCc4ccccc43)o2)c1 -12.2%
Cc1ccccc1CNC(=O)c1ccc(NC(=O)N2CCCCc3ccccc32)cc1 12.4%
COc1ccccc1N1CCN(C2C(=O)c3ccccc3N2C(C)=O)CC1 (configuration not stated) -1.14%
Cc1ccc(S(=O)(=O)NCCC(=O)OCC(=O)N(C)c2ccccc2)cc1 -1.79%
CCOc1ccc(S(=O)(=O)c2cn(Cc3ccc(OC)cc3)c3ccc(F)cc3c2=O)cc1 -3.59%
COc1cccc(CNC(=O)c2ccc3c(Cl)c4c(nc3c2)CCCC4)c1 -2.7%
COc1ccc(NC(=O)c2ccc3nc(C(C)C)oc3c2)cc1OC 13.3%
CCc1ccc(NC(=O)CN2C(=O)CCSc3ccc(S(=O)(=O)N4CCCC4)cc32)cc1 4.1%
Cc1ccc(-c2ccc(CCC(=O)O)n2-c2ccc(C(N)=O)cc2)cc1 -5.89%
